Test results as given in PubChem BioAssay (Tox21).
Records with an inconclusive call do not appear. Calls of active or inactive are those of the source. Unless noted, the call rests on the fitted dose curve; in most records, active means well fitted curve in the direction sought with a large enough effect in the repeat runs; inconclusive means weak or mixed curves; inactive means no such curve, though single readings can be large; an effect the other way counts as inactive or inconclusive.

Tests used:
[1] = qHTS assay to identify small molecule antagonists of the glucocorticoid receptor (GR) signaling pathway - cell viability counter screen (AID 720693); conditions: GR-bla HeLa viability, CellTiter-Glo luminescence, 18 h, with 5 nM dexamethasone present; series mostly up to 58.5 µM; further: nearly all actives have a fitted effect of over 55% in size
[2] = qHTS assay for identifying genotoxic compounds that show differential cytotoxicity against isogenic chicken DT40 cell lines with known DNA damage response pathways - wild type cell line (AID 743012); conditions: DT40 wild type chicken cells viability, CellTiter-Glo, 40 h; series mostly up to 68.4 µM; further: nearly all actives have a fitted effect of over 60% in size; further: potency means the concentration at half of the fitted maximal effect
Procedure, shortened: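 Endpoint: CellTiter-Glo luminescence, 30 min RT. Cells: wild type DT40, 300/well. Exposure: compounds in DMSO, 40 h, 37 C/5% CO2, after ~0.5 h pre-incubation.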

[3] = qHTS assay for identifying genotoxic compounds that show differential cytotoxicity against isogenic chicken DT40 cell lines with known DNA damage response pathways - Rev3 mutant cell line (AID 743014); conditions: chicken DT40 Rev3-/- viability, CellTiter-Glo, 40 h; series mostly up to 68.4 µM; further: nearly all actives have a fitted effect of over 55% in size; further: potency means the concentration at half of the fitted maximal effect
[4] = qHTS assay for identifying genotoxic compounds that show differential cytotoxicity against isogenic chicken DT40 cell lines with known DNA damage response pathways - Rad54/Ku70 mutant cell line (AID 743015); conditions: DT40 Rad54/Ku70 mutant viability, CellTiter-Glo, 40 h; series mostly up to 66.8 µM; further: nearly all actives have a fitted effect of over 60% in size; further: potency means the concentration at half of the fitted maximal effect
[5] = qHTS assay to identify small molecule antagonists of the androgen receptor (AR) signaling pathway - cell viability counter screen (AID 743033; further: nearly all actives have a fitted effect of over 45% in size); conditions: AR-bla HEK293 viability, CellTiter-Glo luminescence, 16 h; series mostly up to 58.5 µM
[6] = target: Androgen receptor (Homo sapiens) (UniProt P10275); assay: qHTS assay to identify small molecule antagonists of the androgen receptor (AR) signaling pathway (AID 743035; active means well fitted inhibition curve with a large enough effect in the signal ratio in the repeat runs, not every such curve was filed as active; the % refers to the signal ratio; further: potency means the concentration at half of the fitted maximal effect); conditions: HEK293 AR-UAS-bla, R1881-stimulated, beta-lactamase FRET, 16 h; series mostly up to 58.5 µM
Procedure, shortened: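 R1881 agonist challenge of a HEK293 UAS-beta-lactamase AR reporter line in the presence of compound (16 h, 37C); signal taken as FRET fluorescence after 2 h with LiveBLAzer B/G substrate at room temperature.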

[7] = target: Androgen receptor (Homo sapiens) (UniProt P10275); assay: qHTS assay to identify small molecule agonists of the androgen receptor (AR) signaling pathway using the MDA cell line (AID 743040; further: nearly all actives have a fitted effect of over 20% in size; further: potency means the concentration at half of the fitted maximal effect); conditions: MDA-kb2 AR-luc cells, MMTV luciferase, 16 h; series mostly up to 70.3 µM
Procedure, shortened: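 Luciferase read-out, ONE-Glo, 30 min RT. Cells: MDA-kb2 AR-luc, MMTV promoter with AR and GR response elements. Compound exposure 16 h, 37C, 0% CO2, after 5 h pre-incubation. qHTS agonist mode.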

[8] = target: Androgen receptor (Homo sapiens) (UniProt P10275); assay: qHTS assay to identify small molecule antagonists of the androgen receptor (AR) signaling pathway using the MDA cell line (AID 743042; further: nearly all actives have a fitted effect of over 55% in size); conditions: MDA-kb2 AR-luc, MMTV luciferase, R1881 antagonist, 16 h; series mostly up to 70.3 µM
Procedure, shortened: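 MDA-kb2 breast carcinoma cells carrying MMTV-luciferase (AR/GR responsive) were co-treated with compounds and the agonist R1881 for 16 h at 37C. Inhibition read as ONE-Glo luminescence; CellTiter-Fluor fluorescence measured in parallel for cytotoxicity.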

[9] = target: Androgen receptor (Homo sapiens) (UniProt P10275); assay: qHTS assay to identify small molecule agonists of the androgen receptor (AR) signaling pathway (AID 743036; active means well fitted activation curve with a large enough effect in the signal ratio in the repeat runs, with a control signal flat, not every such curve was filed as active; the % refers to the signal ratio); conditions: HEK293 AR-UAS-bla GripTite, beta-lactamase FRET ratio, 16 h; series mostly up to 62.4 µM
Procedure, shortened: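 HEK293 cells stably carrying a UAS-driven beta-lactamase reporter (GeneBLAzer AR-UAS-bla-GripTite) were plated at 2,000 cells/well, rested 4 h at 37C, then exposed to compounds in DMSO for 16 h. LiveBLAzer B/G FRET substrate was added for 2 h at room temperature; fluorescence read.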

[10] = qHTS assay to identify small molecule antagonists of the androgen receptor (AR) signaling pathway using the MDA cell line - cell viability counter screen (AID 743041; further: nearly all actives have a fitted effect of over 45% in size); conditions: MDA-kb2 viability, CellTiter-Fluor, 16 h, cells co-treated with R1881 androgen agonist; series mostly up to 70.3 µM
Procedure, shortened: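 Cytotoxicity counter screen: MDA-kb2 AR-luc cells, compound + R1881, 16 h, 37C, 0% CO2; CellTiter-Fluor added at 15.5 h, fluorescence read after 30 min.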

Measured: Potency

Androgen receptor (Homo sapiens), sequence (P10275 whole entry, looked up): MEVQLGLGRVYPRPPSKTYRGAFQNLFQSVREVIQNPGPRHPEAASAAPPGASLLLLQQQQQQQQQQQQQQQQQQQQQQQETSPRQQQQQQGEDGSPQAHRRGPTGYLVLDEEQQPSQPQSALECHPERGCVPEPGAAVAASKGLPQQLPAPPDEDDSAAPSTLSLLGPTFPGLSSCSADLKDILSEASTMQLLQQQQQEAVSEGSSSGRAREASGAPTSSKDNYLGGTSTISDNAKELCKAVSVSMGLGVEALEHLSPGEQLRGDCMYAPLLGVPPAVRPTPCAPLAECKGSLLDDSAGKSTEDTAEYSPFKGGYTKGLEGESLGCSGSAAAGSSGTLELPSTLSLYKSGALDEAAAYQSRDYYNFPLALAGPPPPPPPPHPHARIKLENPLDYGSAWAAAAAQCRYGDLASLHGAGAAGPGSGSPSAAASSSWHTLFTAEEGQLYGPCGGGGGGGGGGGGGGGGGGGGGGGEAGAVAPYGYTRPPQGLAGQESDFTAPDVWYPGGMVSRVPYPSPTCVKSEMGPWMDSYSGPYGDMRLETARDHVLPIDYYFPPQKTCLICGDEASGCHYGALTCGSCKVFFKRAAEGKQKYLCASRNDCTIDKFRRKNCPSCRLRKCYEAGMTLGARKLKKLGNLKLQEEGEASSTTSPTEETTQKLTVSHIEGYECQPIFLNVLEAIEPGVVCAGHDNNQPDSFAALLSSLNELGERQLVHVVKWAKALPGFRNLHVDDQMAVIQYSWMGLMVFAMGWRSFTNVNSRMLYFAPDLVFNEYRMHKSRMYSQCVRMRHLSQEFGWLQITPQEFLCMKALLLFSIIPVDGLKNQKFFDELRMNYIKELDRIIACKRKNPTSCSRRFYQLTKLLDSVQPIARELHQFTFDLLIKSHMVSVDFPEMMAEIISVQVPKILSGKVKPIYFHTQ

CCCC(=O)O[C@]1(C(=O)CCl)[C@@H](C)C[C@H]2[C@@H]3CCC4=CC(=O)C=C[C@]4(C)[C@@]3(F)C(=O)C[C@@]21C
active: [2] 6.68 µM | [3] 7.5 µM | [4] 13.3 µM | [6] 7.56 µM | [7] 0.006 µM
inactive: [1] | [5] | [8]

CCCC(C)CO (stereo not given)
inactive: [1] | [2] | [3] | [4] | [5] | [6] | [9] | [10] | [8]

COC(=O)[C@H]1[C@H]2C[C@@H]3c4[nH]c5cc(OC)ccc5c4CCN3C[C@H]2C[C@@H](OC(=O)COc2ccc(OC)cc2)[C@@H]1OC
active: [2] 21.1 µM | [3] 33.5 µM | [4] 18.8 µM
inactive: [1]

O=C(O)c1cccc(C(=O)O)n1
inactive: [1] | [2] | [3] | [4] | [5]

OCC(O)[C@@H](O)[C@H](O)[C@H](O)CO[C@H]1O[C@H](CO)[C@@H](O)[C@H](O)[C@H]1O (stereo not given in full)
inactive: [1] | [2] | [3] | [4] | [5]

CCO[Si](C)(OCC)OCC
inactive: [1] | [2] | [3] | [4] | [5]

N#CC1(O)CCCCC1
inactive: [1] | [2] | [3] | [4] | [5]

NC(CS)C(=O)O (stereo not given)
inactive: [1] | [2] | [3] | [4] | [5]

Nc1cc(C(Cl)=C(Cl)Cl)c(S(N)(=O)=O)cc1S(N)(=O)=O
inactive: [1] | [2] | [3] | [4] | [5]

CC(C)(C)CC(C)(C)N
inactive: [1] | [2] | [3] | [4] | [5]

C#CC(O)C(CC)CCCC (stereo not given)
inactive: [1] | [2] | [3] | [4] | [5] | [6] | [9] | [7] | [10] | [8]

C1COCCO1
inactive: [1] | [2] | [3] | [4] | [5] | [6] | [9] | [7] | [8]

NC(N)=NS(=O)(=O)c1ccc(N)cc1
inactive: [1] | [2] | [3] | [4] | [5] | [6] | [9] | [7] | [10] | [8]

Nc1ccc2cc(S(=O)(=O)O)ccc2c1
inactive: [1] | [2] | [3] | [4] | [5]

N#CCc1ccccc1[N+](=O)[O-]
inactive: [1] | [2] | [3] | [4] | [5]

CN1[C@@H]2CC[C@H]1CC(NC(=O)n1c(=O)[nH]c3ccccc31)C2 (stereo not given in full)
inactive: [1] | [2] | [3] | [4] | [5] | [6] | [9] | [7] | [10] | [8]

Cn1cnc2c(=O)[nH]c(N)nc21
inactive: [1] | [2] | [3] | [5]
active: [4] 61.3 µM

COc1cc(C(=O)N2CCOCC2)cc(OC)c1OC
inactive: [1] | [2] | [3] | [4] | [5]

CC(C)[C@H](N)C(=O)OCCOCn1cnc2c(=O)[nH]c(N)nc21
active: [2] 11.9 µM | [3] 23.7 µM | [4] 26.6 µM
inactive: [1] | [5]

CCCCCCC(=O)OCC
inactive: [1] | [2] | [3] | [4] | [5]

c1ccc(SCCSc2ccccc2)cc1
inactive: [1] | [2] | [3] | [4] | [5] | [6] | [9] | [7] | [10] | [8]

CC(C)(O)Cc1ccccc1
inactive: [1] | [2] | [3] | [4] | [5]

Oc1cc(O)c2c(c1)O[C@H](c1ccc(O)c(O)c1)[C@H](O)C2
inactive: [1] | [2] | [3] | [4] | [5]

O=C(O)/C=C/c1ccc(/C=C/C(=O)O)cc1
inactive: [1] | [2] | [3] | [4] | [5] | [6] | [9] | [7] | [10] | [8]

CCOC(=O)Nc1ccc2c(c1)N(C(=O)CCN1CCOCC1)c1ccccc1S2
active: [7] 12.7 µM
inactive: [1] | [2] | [3] | [4] | [5] | [6] | [9] | [10] | [8]

O=[N+]([O-])c1ccc(CCO)cc1
inactive: [1] | [2] | [3] | [4] | [5]

CC(C)CCCC(C)CCCC(C)CCCCC(C)CCCC(C)CCCC(C)C (stereo not given)
inactive: [1] | [2] | [3] | [4] | [5]

CC(C)c1cccc(O)c1
inactive: [1] | [2] | [3] | [4] | [5]

O=S(=O)(O)c1ccccc1O
inactive: [1] | [2] | [3] | [4] | [5] | [6] | [9] | [7] | [8]

NCC[C@H](O)C(=O)N[C@@H]1C[C@H](N)[C@@H](O[C@H]2O[C@H](CN)[C@@H](O)[C@H](O)[C@H]2O)[C@H](O)[C@H]1O[C@H]1O[C@H](CO)[C@@H](O)[C@H](N)[C@H]1O
inactive: [1] | [2] | [3] | [4] | [5] | [6] | [9] | [7] | [10] | [8]

CCC(C(=O)NC(N)=O)c1ccccc1 (stereo not given)
inactive: [1] | [2] | [3] | [4] | [5]

CCCCNc1ccccc1
inactive: [1] | [2] | [3] | [4] | [5] | [6] | [7] | [8]

NS(=O)(=O)c1cc2c(cc1C(F)(F)F)NC(Cc1ccccc1)NS2(=O)=O (stereo not given)
inactive: [1] | [2] | [3] | [4] | [5] | [6] | [9] | [7] | [10] | [8]

CN(C)CCn1nnnc1SCC1=C(C(=O)O)N2C(=O)[C@@H](NC(=O)Cc3csc(N)n3)[C@H]2SC1
inactive: [1] | [2] | [3] | [4] | [5] | [6] | [9] | [7] | [10] | [8]

COC(=O)CCCCCCCCC(=O)OC
inactive: [1] | [2] | [3] | [4] | [5]

CCCCN(CCO)CCO
inactive: [1] | [2] | [3] | [4] | [5] | [10]

COc1ccc(N=[N+]([O-])c2ccc(OC)cc2)cc1
inactive: [1] | [2] | [3] | [4] | [5] | [10]

COCc1ccc(COC)cc1
inactive: [1] | [2] | [3] | [4] | [5] | [10]

O=C(O)Cc1cc(I)c(Oc2cc(I)c(O)c(I)c2)c(I)c1
inactive: [1] | [2] | [3] | [4] | [5] | [10]

CCCCC1CCCCC(=O)O1 (stereo not given)
inactive: [1] | [2] | [3] | [4] | [5] | [10]

CC(=O)c1ccc(C)cc1
inactive: [1] | [2] | [3] | [4] | [5] | [10]

Cc1ncc(CSSCc2cnc(C)c(O)c2CO)c(CO)c1O
inactive: [1] | [2] | [3] | [4] | [5] | [9] | [7] | [10] | [8]

c1cc(CN2CCCCC2)cc(OCCCNc2nc3ccccc3s2)c1
inactive: [1] | [5] | [10]
active: [2] 13.3 µM | [3] 29.8 µM | [4] 23.7 µM

CC(C=O)Cc1ccc(C(C)C)cc1 (stereo not given)
inactive: [1] | [2] | [3] | [4] | [5] | [10]

OCCCCCCO
inactive: [1] | [2] | [3] | [4] | [5] | [10]

CC(=O)NC(Cc1ccccc1)C(=O)O (stereo not given)
inactive: [1] | [2] | [3] | [4] | [5] | [10]

CCCC(C)C(=O)O (stereo not given)
inactive: [1] | [2] | [3] | [4] | [5] | [10]

Cc1c(C)n(CCN(C)C)c2ccc(C(=O)OCCN(C)C)cc12
active: [2] 11.9 µM | [3] 7.5 µM | [4] 13.3 µM
inactive: [1] | [5] | [10]

CN(C)C(=O)Nc1ccccc1
inactive: [1] | [2] | [3] | [4] | [5] | [10]

Fc1ccccc1-c1ccccc1
inactive: [1] | [2] | [3] | [4] | [5] | [10]

CCCCCCOC(=O)CC(CC(=O)OCCCCCC)(OC(=O)CCC)C(=O)OCCCCCC
inactive: [1] | [2] | [3] | [4] | [5] | [9] | [7] | [10] | [8]

C=C(C)C(=O)OCCC(C)OC(=O)C(=C)C (stereo not given)
inactive: [1] | [2] | [3] | [4] | [5] | [10]

CCCCCCCCCCCCI
inactive: [1] | [5] | [10]
active: [2] 54.7 µM | [3] 7.73 µM | [4] 27.4 µM

CCO[Si](CCCN=C=O)(OCC)OCC
inactive: [1] | [2] | [3] | [4] | [5] | [10]

NC(=O)CCCCC1CCSS1 (stereo not given)
inactive: [1] | [2] | [3] | [4] | [5] | [10]

Cc1nccn1CC1CCc2c(c3ccccc3n2C)C1=O (stereo not given)
inactive: [1] | [2] | [3] | [4] | [5] | [10]

OCc1ccccn1
inactive: [1] | [2] | [3] | [4] | [5] | [10]
